Bioassay records as filed in PubChem BioAssay.
Shown are actives, neighbours in structure and some others; about 2.4% of the full set was active somewhere.
Anthrax LT inh – anthrax lethal toxin internalization inhibition | Cells, anthrax lethal toxin internalization, FRET ratio (460/530) | Potency, µM (top dose mostly 40 µM), usual class: inhibitors | actives 0.67% (n = 70,000) | AID 912; note: nearly all actives have a fitted effect of over 50% in size
Prx2 Sm inh – blocks S. mansoni peroxiredoxin 2 enzymatic activity; AID 448; S. mansoni Prx2 activity coupled to TGR/GSH (TGR is thioredoxin glutathione reductase), NADPH fluorescence loss, qHTS; actives 0.07% (n = 65,000); Potency, µM
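qHTS, coupled TGR/Prx2 format; 15 min compound preincubation at RT; reaction started with H2O2 (2.5 mM aliquot); kinetic NADPH fluorescence decrease, ex 365/em 450 nm.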
AmpC det inh – blocks E. coli AmpC beta-lactamase in presence of detergent. P00811. purified AmpC, nitrocefin hydrolysis with detergent. Potency, µM (titrated, usually from 28.7 µM). actives 0.09% (n = 71,000). AID 584; active = well fitted curve in the direction sought with a large enough effect; inconclusive = small, poorly fitted or top-dose-only effect
Target sequence (P00811 whole entry, looked up): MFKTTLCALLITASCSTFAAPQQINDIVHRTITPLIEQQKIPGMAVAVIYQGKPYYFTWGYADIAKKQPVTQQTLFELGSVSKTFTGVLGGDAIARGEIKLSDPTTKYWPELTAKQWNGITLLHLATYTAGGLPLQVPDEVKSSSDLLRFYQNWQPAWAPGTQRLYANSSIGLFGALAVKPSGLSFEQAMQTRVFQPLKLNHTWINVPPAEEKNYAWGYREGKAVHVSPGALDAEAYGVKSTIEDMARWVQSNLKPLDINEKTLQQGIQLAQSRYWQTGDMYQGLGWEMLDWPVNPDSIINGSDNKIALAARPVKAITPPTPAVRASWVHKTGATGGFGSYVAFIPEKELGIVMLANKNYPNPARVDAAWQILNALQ
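E. coli AmpC (5.3 nM) in 20 mM phosphate pH 7.0 with 0.01% Triton X-100, preincubated 15 min RT with compound; nitrocefin (2 uL of 800 uM stock) hydrolysis followed by 480 nm absorbance every 20 s over 4 min.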
AmpC inh no det – inhibitors of E. coli AmpC beta-lactamase without detergent; actives 1.8% (n = 71,000); AmpC nitrocefin hydrolysis, absorbance 480 nm, no detergent; Potency, µM (top dose mostly 28.7 µM); P00811; AID 585
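AmpC in 20 mM phosphate buffer pH 7.0 was preincubated 15 min at room temperature with compounds. Nitrocefin (800 uM stock) was then added and hydrolysis followed at 480 nm every 20 s for 4 min.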
Of the large screens only hits and unclear results are named; the others gave an inactive call; [ ] = another dose, or the depositor's remark. Unless noted, calls come from the whole dose curve.

CCc1ccc(NC(=O)NCCN2CCc3ccccc3C2)cc1	none
CCOC(=O)SC1=N/C(=C\c2ccc(N(C)C)cc2)C(=O)S1	AmpC det inh 5.01µM, AmpC inh no det 15.8µM
CN(C)c1ccc(C(=O)OCC(=O)c2cccs2)cc1	none
Clc1ccc(-c2nnc(SCc3nc(-c4ccccc4)no3)o2)cc1	Anthrax LT inh inconclusive, AmpC inh no det 3.98µM[single pt active]
O=C(Nc1cnn(Cc2ccc(F)cc2)c1)c1cc(-c2cccs2)on1	AmpC inh no det 13µM[single pt active]
COc1ccccc1-n1c(SC)nc(O)cc1=O	AmpC inh no det 2.51µM[single pt active]
Oc1cc(O)cc(/C=C\c2ccc(O)c(O)c2)c1	none
CC[C@@]12CCCN3CC[C@@]4(c5ccc(OC)c(O)c5N(C(C)=O)[C@H]4CC1)[C@H]32	none
COc1cc(C2SCCCCCCCCCCSC(c3ccc(O)c(OC)c3)SCCCCCCCCCCS2)ccc1O (stereo not drawn)	none
COc1ccc(-c2cnn(-c3ccccc3)c2N)cc1OC	none (no result: Prx2 Sm inh)
O=c1nc2s/c(=C\c3ccco3)c(=O)n2nc1Cc1ccc(F)cc1	AmpC inh no det 10µM[single pt active]
CCCn1c(C)c(C(=O)c2ccc3ccccc3c2)c2ccccc21	Anthrax LT inh 12.6µM
COc1ccc(C2CC(c3cccc(C)c3)n3nc(N)nc3N2)cc1 (stereo not drawn)	AmpC inh no det 3.98µM[single pt active]
CCOC(=O)c1sc(NC(=O)c2noc3c2CCCC3)c(C(=O)OCC)c1C	AmpC inh no det 3.98µM[single pt active]
COc1ccccc1-n1c(SCC(=O)NC(C)(C)C)nc(O)cc1=O	Anthrax LT inh inconclusive
O=C(NCCc1ccccc1)c1ccc(-n2cnnn2)cc1	none
CC/C(C)=N/O	Anthrax LT inh inconclusive (no result: Prx2 Sm inh)
O=C(Nc1nc(-c2ccccc2)cs1)c1cccs1	Anthrax LT inh 10µM (no result: Prx2 Sm inh)
CCOc1ccc(C2CC(c3cccc(C)c3)n3ncnc3N2)cc1 (stereo not drawn)	none
CCOc1ccc(Cn2nnc(C(=O)NCc3ccc(OC)cc3)c2N)cc1	AmpC inh no det 4µM[single pt active]
CC(=O)OC[C@@H]1O[C@@H](O/N=C2/C[C@@H](O)[C@@H](O)[C@@H]3[C@@H]4C(=O)N(c5cccc(Oc6ccccc6)c5)C(=O)[C@H]4CC[C@@H]23)[C@H](OC(C)=O)[C@H](OC(C)=O)[C@@H]1OC(C)=O	none (no result: Prx2 Sm inh, AmpC det inh, AmpC inh no det)
COc1cccc(-c2ccc3ncnc(NCc4ccccc4OC)c3c2)c1	Anthrax LT inh 4µM, AmpC det inh 13µM, AmpC inh no det 1.3µM
COc1ccc(C(=O)N2CCC3(CC2)CN(c2ncccn2)C3)cc1	none
CC(=O)OCC1=C(C(=O)O)N2C(=O)[C@@H](N)[C@@H]2SC1	AmpC det inh inconclusive, AmpC inh no det 5.01µM
O=c1cc(-c2ccccc2)oc2cc(O)c(O)c(O)c12	Anthrax LT inh 1.26µM, AmpC inh no det 7.94µM
O=c1cc(N2CCc3ccccc3C2)[nH]c(=O)n1-c1ccc(Br)cc1	AmpC inh no det 15.8µM[single pt active]
COc1ccc(NC(=O)Cn2nc(C(F)(F)F)c3c2CCCC3)c(OC)c1	Anthrax LT inh 13µM
CN1[C@@H]2CC[C@H]1CC(O[C@@H](c1ccccc1)c1ccc(Cl)cc1)C2 (stereo partly drawn)	Anthrax LT inh 10µM
BrCC(Br)C1CCC(Br)C(Br)C1 (stereo not drawn)	Anthrax LT inh 15.8µM (no result: Prx2 Sm inh)
CN1CCN(c2ncc3nc(-c4ccccc4)c(=O)n(-c4ccccc4)c3n2)CC1	Anthrax LT inh inconclusive
CCC(c1nnnn1Cc1cccs1)N1CCN(c2nc3ccccc3s2)CC1 (stereo not drawn)	Anthrax LT inh 10µM
COc1ccc(-n2c(Cc3cc(=O)[nH]c(=O)[nH]3)nnc2SCC(=O)Nc2ccccc2)cc1	Anthrax LT inh inconclusive, AmpC inh no det inconclusive
COC(=O)[C@@H]1C[C@@H]1[C@@H](NP(=O)(c1ccccc1)c1ccccc1)c1ccccc1	none (no result: Prx2 Sm inh)
O=C(Nc1ccc(N2CCN(C(=O)c3ccco3)CC2)c(Cl)c1)c1cc2ccccc2o1	Anthrax LT inh inconclusive
C/C=C\C1=C(CO)C(=O)[C@@H]2OC2C1=O (stereo partly drawn)	none (no result: Prx2 Sm inh, AmpC det inh, AmpC inh no det)
O=C(NCCC1=CCCCC1)C1CCCN(S(=O)(=O)c2cccnc2)C1 (stereo not drawn)	AmpC inh no det 2.5µM[single pt active]
Cn1nc(-c2ccc(Cl)cc2)c2cc(C(=O)N3CCN(c4ccccc4)CC3)sc21	Anthrax LT inh inconclusive, AmpC inh no det 4µM[single pt active]
CCN1CCN(CCCNC(=O)c2cc3cc4ccc(OC)cc4nc3o2)CC1	Anthrax LT inh inconclusive
CN(C)c1cccc(C(=O)Nc2cccc(F)c2)c1	none (no result: Anthrax LT inh)
O=C(Nc1nccs1)C1CCN(S(=O)(=O)c2cccnc2)CC1	none
CCn1cc(C(=O)NCc2ccc3c(c2)OCO3)c(=O)c2cc(S(=O)(=O)N3CCOCC3)ccc21	Anthrax LT inh inconclusive
N#CCCS(=O)(=O)c1nnnn1-c1ccccc1	Anthrax LT inh 10µM, Prx2 Sm inh inconclusive
C[C@H]1CC[C@@H]2[C@@H](C)C(=O)O[C@H]3O[C@@]4(C)CC[C@@H]1[C@]32OO4	Anthrax LT inh inconclusive
C[C@@H](NC(=O)C1(N)CCCC1)C(=O)O	none
Cn1nc(-c2ccc(Cl)cc2)c2cc(C(=O)N3CCN(c4ccccn4)CC3)sc21	Anthrax LT inh inconclusive, AmpC inh no det 4µM[single pt active]
O=C(c1ccco1)N1CCC2(CCCN(c3ccncc3)C2)CC1	none
CCn1ncc(C2=NOC(C(=O)Nc3c(C)n(C)n(-c4ccccc4)c3=O)C2)c1C (stereo not drawn)	AmpC inh no det 3.98µM[single pt active]
O=C(Nc1cccc(Br)c1)c1cc2ccccc2o1	Anthrax LT inh 5µM (no result: Prx2 Sm inh)
O=[N+]([O-])c1ccc(NCCO)c(OCCO)c1	none (no result: Prx2 Sm inh)
O=C(c1ccc(F)cc1)C(CN1CCOCC1)c1ccccc1 (stereo not drawn)	Anthrax LT inh 13µM (no result: Prx2 Sm inh)
COc1cccc(-n2c(Cc3cc(=O)[nH]c(=O)[nH]3)nnc2SCC(=O)N2CCCCCC2)c1	AmpC inh no det 4µM[single pt active]
Cc1ccc(C(=O)CC(C(=O)O)n2cccn2)cc1 (stereo not drawn)	none
Cc1cc(N2CCC(N(C)C3CCCC3)CC2)nc2cc(O)ccc12	Anthrax LT inh 3.2µM
CSc1cccc(NC(=O)c2nnn(Cc3ccccc3)c2N)c1	Anthrax LT inh inconclusive
OCCN1CCN(c2ncnc3ccc(Br)cc23)CC1	AmpC inh no det 4µM[single pt active]
CC1(C)S[C@@H]2[C@H](NC(=O)[C@@H](NC(=O)N3CCNC3=O)c3ccccc3)C(=O)N2[C@H]1C(=O)O	AmpC det inh 7.9µM, AmpC inh no det 5µM
COC(=O)C(CC(=O)c1ccc(Br)cc1)n1ccnc1 (stereo not drawn)	Anthrax LT inh 12.6µM
CCn1ncc(C2=NOC(C(=O)Nc3c(C)nn(Cc4ccc(F)cc4)c3C)C2)c1C (stereo not drawn)	none
Clc1ccc(/C=C\c2nc(Cl)c(-c3ccc(Cl)cc3)c(Cl)n2)cc1	Anthrax LT inh inconclusive
N#Cc1ccc(CN2CC3(CCN(C(=O)c4ccco4)CC3)C2)cc1	none
O=C(c1ccc2c(=O)n(Cc3ccc4c(c3)OCO4)c(=S)[nH]c2c1)N1CCCCC1	AmpC inh no det 15.8µM[single pt active]
COc1ccc2[nH]cc(CCNc3nc(-c4cccnc4)nc4ccccc34)c2c1	Anthrax LT inh inconclusive
CCNc1ncc2nc(-c3ccccc3)c(=O)n(CCOC)c2n1	Anthrax LT inh inconclusive
